# Screening results deposited in PubChem BioAssay by National Center for Advancing Translational Sciences (NCATS).
# Vaccinia Venus – vaccinia inhibition (Venus reporter) | AID 720580 | actives 0.46% (n = 330,000) | Potency, µM (series often up to 36.5 µM), hits mostly inhibitors | Vaccinia virus Venus reporter expression, fluorescence; calls by dose curve; tested in A549 cells; also: nearly all actives have a fitted effect of over 30% in size
# VACV mCherry inh – vaccinia inhibition (mCherry reporter) | Vaccinia virus mCherry reporter infection, fluorescence | Potency, µM (titrated, usually from 36.5 µM), actives largely listed as inhibitors | actives 0.63% (n = 310,000); calls by dose curve; tested in A549 cells; also: nearly all actives have a fitted effect of over 35% in size
# HCMV antiviral – inhibitors of human cytomegalovirus; activity change, negative = inhibition, % at 57.5 µM; HFF cells, HCMV-luciferase reporter, 72 h; active compounds read low; AID 1259415; actives 4.5% (n = 410,000); in the data active = activity change below about -60%; inconclusive = no clear call, values can overlap the other calls; inactive = above about -39%
#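 Compounds were evaluated in HFFs infected with an HCMV luciferase reporter virus (MOI 1 PFU/cell). Luciferase in lysates collected 72 h post infection served as the replication measure.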
# LmPK inh – inhibitors of Leishmania mexicana pyruvate kinase | Q27686 | purified LmPK, Kinase-Glo ATP luminescence, 1 h | Potency, µM (highest dose often 57.5 µM), hits mostly inhibitors | actives 0.37% (n = 290,000) | AID 1721
# Target sequence (Q27686 whole entry, looked up): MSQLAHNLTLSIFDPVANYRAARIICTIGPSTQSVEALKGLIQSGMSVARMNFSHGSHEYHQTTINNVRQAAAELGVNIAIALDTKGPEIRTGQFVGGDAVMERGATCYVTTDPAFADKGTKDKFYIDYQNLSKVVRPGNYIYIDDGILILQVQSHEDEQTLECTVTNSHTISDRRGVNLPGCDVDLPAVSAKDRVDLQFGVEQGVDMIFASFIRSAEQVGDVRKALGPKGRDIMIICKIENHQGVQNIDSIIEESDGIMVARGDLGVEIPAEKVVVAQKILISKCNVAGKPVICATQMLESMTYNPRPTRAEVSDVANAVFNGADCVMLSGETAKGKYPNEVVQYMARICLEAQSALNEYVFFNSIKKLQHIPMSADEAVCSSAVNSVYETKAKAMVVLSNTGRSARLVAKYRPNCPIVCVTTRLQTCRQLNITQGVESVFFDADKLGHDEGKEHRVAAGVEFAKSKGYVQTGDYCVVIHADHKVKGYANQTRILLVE
#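 In 50 mM imidazole pH 7.2 with 7 mM MgCl2, LmPK (0.1 nM) turned over PEP (0.5 mM) and ADP (0.1 mM) for 1 h at room temperature. Luciferase read-out of ATP.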
# Tb PYK inh – blocks Trypanosoma brucei pyruvate kinase | Q57TT1 | TbPYK enzyme, Kinase-Glo Plus ATP luminescence, 45 min | Potency, µM (series often up to 76.8 µM), actives largely listed as inhibitors | actives 0.12% (n = 410,000) | AID 624173; also: nearly all actives have a fitted effect of over 50% in size
#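 Enzyme and substrate buffer are dispensed first and compound is pin-transferred. ADP at 130 uM final then starts the reaction, which runs 45 min at room temperature. Detection reagent is added for 10 min before luminescence is imaged.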
# Hits are given with their value; - = inactive; ? = inconclusive; . = no result given; [ ] = another dose, or the depositor's remark. This is a sample that favours compounds with a hit; in the whole collection about 5% have one here. Unless noted, calls follow the shape of the dose curve; as a rule, active = well fitted curve in the direction sought with a large enough effect; inconclusive = small, poorly fitted or top-dose-only effect, or another doubt; inactive = no such curve, though single readings can be large; an effect the other way counts as inactive or inconclusive.
SMILES,Vaccinia Venus,VACV mCherry inh,HCMV antiviral,LmPK inh,Tb PYK inh
O=C(NC1CCN(Cc2ccccc2)CC1)C1CCN(S(=O)(=O)c2cccc3nsnc23)CC1,-,-,-62,-,-
COC(=O)C1=C(c2ccc(S(C)(=O)=O)cc2)C[C@@H]2CC[C@H]1N2C(=O)NCc1ccc(F)cc1,-,-,-63,.,-
Cc1cc(C)n(-c2nc(NCCCN(C)C)c3c4c(sc3n2)CCCC4)n1,-[7.34 µM],-[7.34 µM],-98,-,-
CN(Cc1ccccc1)C(=O)C1CCCN1S(=O)(=O)c1ccc2c(c1)n(C)c(=O)c(=O)n2C (stereo not given),-,-,-,-,-
CCOC(=O)CC1(C)c2nc(NC(C)=O)sc2Cc2sc(NC(C)=O)nc21,-,-,-97,.,-
CCCOc1ccc(-c2nnn(CC(=O)OCC)n2)cc1,.,.,-,-,-
CN(C)C(=O)c1c(NC(=O)c2ccccc2)sc2c1CCC2,-,-,-,-,-
Cc1cccc(Cc2nnc(CCC(=O)N(C)C3CCOC3)o2)c1 (stereo not given),-,-,-70,-,-
OCC[C@@H]1C[C@@H](O)[C@H](O)[C@]2(Cc3ccccc3CCO2)O1,-,-,-,-,-
CCOc1ccc(NC(=O)CSc2nc(-c3cccs3)cc(C(F)(F)F)n2)c([N+](=O)[O-])c1,-,-,-101,-,-
Nc1nonc1C(=O)N1CCCC1,-,-,-,-,-
O=C1CC(c2cccc(Br)c2)c2cc3c(cc2N1)CCC3 (stereo not given),?,?,-65,-,-
Nc1nc2n[nH]nc2c(=O)[nH]1,?,?,-96,.,-
Cc1ccc(-n2c(-c3c(-c4ccccc4)noc3C)n[nH]c2=S)cc1,.,.,-,11.2µM,?
O=C(NCc1cccs1)C1CCCN1S(=O)(=O)c1ccccc1F (stereo not given),.,.,-,-,-
Cc1noc(C)c1S(=O)(=O)N1CCC(C(=O)O)CC1,.,.,-,.,-
COC(=O)C1=C(c2ccc(F)cc2F)C[C@@H]2CC[C@H]1N2C(=O)N1CCC(O)CC1,-,-,-62,.,-
Cn1ncc(Cl)c1C(=O)N1CCN(c2cccc(Cl)c2)CC1,-,-,-,-,-
CCCc1cc(C(=O)Nc2cccc(Cl)c2C)no1,-,-,-,-,-
COc1ccccc1Nc1nn2c(=O)c3ccc(C(=O)NCCC4=CCCCC4)cc3nc2s1,7.94µM,8.91µM,-105.5,.,-
CC12CC[C@H]3[C@@H](CCC4(O)C[C@H](O)CCC34/C=N/NC(=O)c3ccc(O)cc3)C1(O)CCC2C1=CC(=O)OC1 (stereo not given in full),.,.,-,-,-
CCOC(=O)Nc1ccc(C)cc1NC(=O)OCC,-,-,-,-,-
Cc1nc(-c2ccccn2)nc(SCC(=O)N2CCOCC2)c1Cl,.,.,-,-,-
Cc1ccccc1NC(=S)NC(=O)c1cncc(Br)c1,-,-,-,-,-
O=C(Nc1ccc(OCC(=O)N2CCOCC2)cc1)c1ccccc1F,-,-,-,-,-
SMILES,Vaccinia Venus,VACV mCherry inh,HCMV antiviral,LmPK inh,Tb PYK inh
CCOC(=O)c1ccc(NC(=O)CSC2=NN3CCCC(=O)N=C3S2)cc1,.,.,-,-,-
COCCCNC(=O)c1cnn(-c2ncc3c(n2)-c2ccccc2CCC3)c1C,-,-,.,.,.
COc1cc([N+](=O)[O-])c(OC)cc1SCc1n[nH]c(=S)n1-c1ccc(C)cc1,?,?,-,?,2.51µM
COc1cc(Cl)ccc1NC(=S)N(CCN1CCOCC1)C1CCN(C(C)=O)CC1,.,.,-101,-,-
Cc1ccc(-c2nn3c(C)nnc3s2)cc1NCc1c(F)cccc1Cl,-,-,-76,-,-
N/C(=N/OCc1cccc([N+](=O)[O-])c1)c1nonc1N,-,-,-60,-,-
S=c1[nH]nc(-c2ccc(Br)cc2)n1-c1ccc(Br)cc1,.,.,-,?,?
S=C(NCCCCc1ccccc1)NCc1ccccc1,.,.,-,-,-
COc1ccc(Cl)cc1NC(=O)c1cccnc1,.,.,-,-,-
CC(=NNc1ccc2ccccc2n1)c1ccccn1,.,.,-101,.,.
COc1ccc(C(C#N)N2CCC(c3ccccc3)=N2)cc1 (stereo not given),-,-,-72.8,-,-
CC(=O)N1CCN(Cc2nc3cc([N+](=O)[O-])ccc3n2C)CC1,.,.,-,-,-
CC(OC(=O)c1cccc(NS(C)(=O)=O)c1)C(=O)Nc1ccc2c(c1)OCO2 (stereo not given),-,?,-,.,-
COC(=O)C1=C(c2ccc(F)cc2OCc2ccccc2)C[C@@H]2CC[C@H]1N2C(=O)NCc1ccccc1Cl,?,-,-63,.,-
